Sampled rows, rich in hits. Any-hit rate of the full collection: about 3.4%.
GPR151 activ – activators of human GPR151, primary screen, cell-based, PathHunter beta-arrestin, luminescence. G-protein coupled receptor 151 (Homo sapiens), Q8TDV0. PathHunter beta-arrestin GPR151 cells. activation, % at 11.2 µM. actives 1% (n = 650,000); in the data active = activation above about 4.9%;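 also: 0% = median of compound wells and 100% = cells with positive control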
MITF inh – MITF inhibitors, primary screen, biochemical, AlphaScreen, human | AID 1259374, 2018 | AlphaScreen MITF homodimerization, bead proximity signal | inhibition, % at 2.6 µM | Microphthalmia-associated transcription factor (Homo sapiens), O75030 | actives 0.91% (n = 650,000); in the data active = inhibition above about 50%;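 also: 0% = vehicle wells with protein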
TEAD-YAP inh – TEAD-YAP interaction inhibition, primary screen, TEAD-YAP interaction inhibitor project, luminescence, HEK-TIYL cells | inhibition, % at 9.12 µM | TEAD-Gal4/YAP UAS-luciferase luminescence | actives 1.4% (n = 640,000); in the data active = inhibition above about 32%;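 also: 0% = median of test compound wells and 100% = reference inhibitor wells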
FBW7 activator – FBW7 E3 ligase activators, primary screen, biochemical, AlphaScreen, human; F-box/WD repeat-containing protein 7 (Homo sapiens), Q969H0; AlphaScreen FBW7–phospho-cyclin E peptide binding, activator screen; normalized activity (activation), % at 26.1 µM; actives 0.13% (n = 650,000); AID 1259310, 2017; in the data active = normalized activity above about 1.9%;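 also: purified mutant Fbw7 with reduced substrate affinity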
Active calls of the source: *.

SMILES	GPR151 activ	MITF inh	TEAD-YAP inh	FBW7 activator
Cc1ccc(S(=O)(=O)NC[C@@H]2CC3C=CC2C3)cc1 (stereo not given in full)	-1	10	1	0
O=C(Nc1nc2ccccc2[nH]1)c1ccccc1F	-9	3	89*	0
C=CCc1cc(C)ccc1OCC(O)Cn1c(C)nc2ccccc21 (stereo not given)	0	10	47*	0
COc1cc(CN2CCCCCC2)cc(OC)c1O	3	18	10	0
CC(=O)N1CCc2c(sc(NC(=O)CCc3ccccc3)c2C(N)=O)C1	0	9	51*	0
CC(C)Oc1ccc(C(=O)Nc2nccs2)cc1	-5	13	52*	0
COc1ccc(-n2nc(C(=O)NCC(=O)NCC3COc4ccccc4O3)c3ccccc3c2=O)cc1OC (stereo not given)	0	-2	36*	0
Cc1cc(C)cc(CC(CC(=O)O)C(=O)O)c1 (stereo not given)	0	-17	6	0
COc1cccc(NC(=O)c2sc(NC(=O)/C=C/c3ccccc3)nc2C)c1	-1	-8	55*	0
CC(C)n1cc(-c2ccc3ccccc3n2)cn1	-9	0	82*	0
Cc1ccc(-c2nc(CS(=O)CC(=O)NCC3CCCO3)c(C)o2)cc1 (stereo not given)	0	3	-3	1.9*
CC1CCC(C(C)C)C(OC(=O)Cn2c3ccccc3c(=O)c3ccccc32)C1 (stereo not given)	3	-4	3	0
CN1CC2([N+](=O)[O-])C(=O)c3ccccc3C([N+](=O)[O-])(C1)C2CC(=O)c1ccccc1 (stereo not given)	0	-2	-4	0
COc1ccccc1C(=O)OCC(=O)c1ccc([N+](=O)[O-])cc1	-1	6	-7	0
O=C(Nc1ccnc2ccc(Cl)cc12)c1ccccc1	1	-17	18	0
CCOc1nc(C)c([N+](=O)[O-])c(Nc2ccccc2OC)n1	1	5	0	0
O=C(/C=C/c1ccc(O)c(O)c1)c1ccc(O[C@@H]2O[C@H](CO)[C@@H](O)[C@H](O)[C@H]2O)c(O)c1O	3	56*	2	0
Cc1nn2c(N)c(-c3ccccc3)cnc2c1-c1ccc(Cl)cc1	1	-4	33*	0
CCOC(=O)Nc1ccc2c(c1)N(C(=O)OCC)c1ccccc1CC2	0	5	48*	0
Cc1cc(-c2cn[nH]c2C2CCN(C(=O)Cc3ccccc3F)CC2)on1	0	8	-7	0
Cc1ncn(-c2ccc(Nc3ncc4cccc(-c5cnn(C(C)C)c5)c4n3)cc2)n1	0	13	52*	0
CN(C)c1cccc(Nc2ccnc3c(-c4cccc(O)c4)cnn23)c1	0	1	65*	0
COc1ccc(CC(=O)Nc2cc(-c3cn[nH]c3)ccn2)cc1	1	-7	92*	0
c1ccc(OCCNc2ncnc3nc(-c4ccc(N5CCOCC5)nc4)[nH]c23)cc1	-1	-3	-19	11*
COc1ccc(C(=O)n2nc(N)c3cc4ccc(C)cc4nc32)cc1	-2	10	-37	0
SMILES	GPR151 activ	MITF inh	TEAD-YAP inh	FBW7 activator
Cc1ccc(-c2cc(C(=O)N3CCN(c4ccccc4)CC3)c3ccccc3n2)s1	0	-5	49*	0
COc1ccc(Cl)cc1NC(=O)NNC(=O)c1oc2ccccc2c1C	1	12	5	0
Cc1c(C(=O)OCC(C)C)[nH]c2c1C(=O)CCC2	0	2	-35	0
O=C(O)CC1(CC(=O)N2CCC3(CC2)NCCc2c3[nH]c3ccc(Cl)cc23)CCCC1	0	-2	-11	-1
CCC1=NN(C(=O)c2ccccc2O)C(O)(c2ccccc2)C1 (stereo not given)	-1	1	46*	0
C=CCNC(=S)NNc1nc(Nc2ccccc2)nc(N2CCCCC2)n1	1	15	34*	0
O=C(c1cccnc1)N1CCN(Cc2ccc3ccccc3c2)CC1	-1	37	7	0

Screens from PubChem BioAssay.
